NS1 inh: qHTS Assay for Inhibitors of Influenza NS1 Protein Function. AID 2326, 2010. 270,000 tested, 0.4% active. Potency, µM (series often up to 46.1 µM), for the others: at the highest dose activity, positive = more growth; calls by dose curve; note: potency is the fitted concentration of half-maximal effect; actives are rising curves; nearly all actives have a fitted effect of over 50% in size
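S. cerevisiae expressing influenza A NS1, grown in glucose, washed, then diluted 1:100 into pH 6.0 -URA galactose medium with 23 nl compound. Growth recovery read as OD600; NS1-free strain serves as control.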
Cycloheximide cs: Cycloheximide Counterscreen for Small Molecule Inhibitors of Shiga Toxin; max response, %; 300,000 tested, 12% active; cell reporter, cycloheximide protein synthesis inhibition counterscreen; in the data active = max response mostly above about 13%, no sharp cut-off; inactive = mostly below about 14%; note: read at 38.3 µM for the half of the compounds with a filed dose; 0% is about no effect
SARS PLP yeast: qHTS of Yeast-based Assay for SARS-CoV PLP; S. cerevisiae expressing SARS-CoV PLpro, growth rescue; Potency, µM (top dose mostly 32.9 µM), for inactives: at the top dose activity, positive = growth rescue, actives largely listed as activators; 330,000 tested, 0.19% active; AID 485353, 2010; calls by dose curve; note: potency is the fitted concentration of half-maximal effect; 0% is about no effect; nearly all actives have a fitted effect of over 55% in size
TbPYK inhibitor: qHTS of Trypanosoma Brucei Inhibitors. pyruvate kinase (Trypanosoma brucei), Q57TT1. TbPYK enzyme, Kinase-Glo Plus ATP luminescence, 45 min. Potency, µM (titrated, usually from 76.8 µM), without a hit: top-dose activity, negative = inhibition, actives largely listed as inhibitors. 410,000 tested, 0.12% active. AID 624173, 2012; note: potency is the fitted concentration of half-maximal effect; % is set by controls: 0 for no effect and ±100 for the full control effect; nearly all actives have a fitted effect of over 50% in size
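Screened from lowest to highest concentration, compounds were pinned into TbPYK/substrate mixtures, and ADP (130 uM final) was added. Plates sat at room temperature for 45 min prior to Kinase-Glo Plus detection by luminescence.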
Shiga inhibitor: A qHTS for Small Molecule Inhibitors of Shiga Toxin. Vero cells, Shiga toxin protein synthesis inhibition reporter. inhibition, % at 38.7 µM. 290,000 tested, 9.2% active. AID 2315, 2010; in the data active = inhibition mostly above about 28%, no sharp cut-off; inactive = mostly below about 43%; note: 0% is about no effect
LmPK inhibitor: qHTS Assay for Inhibitors of Leishmania Mexicana Pyruvate Kinase (LmPK); AID 1721, 2009; 290,000 tested, 0.37% active; purified LmPK, Kinase-Glo ATP luminescence, 1 h; Potency, µM (series often up to 57.5 µM), without a hit: at the top dose activity change, negative = inhibition, usual class: inhibitors; note: potency is the fitted concentration of half-maximal effect; % is set by controls: 0 for no effect and ±100 for the full control effect
Target sequence (Q27686 whole entry, looked up): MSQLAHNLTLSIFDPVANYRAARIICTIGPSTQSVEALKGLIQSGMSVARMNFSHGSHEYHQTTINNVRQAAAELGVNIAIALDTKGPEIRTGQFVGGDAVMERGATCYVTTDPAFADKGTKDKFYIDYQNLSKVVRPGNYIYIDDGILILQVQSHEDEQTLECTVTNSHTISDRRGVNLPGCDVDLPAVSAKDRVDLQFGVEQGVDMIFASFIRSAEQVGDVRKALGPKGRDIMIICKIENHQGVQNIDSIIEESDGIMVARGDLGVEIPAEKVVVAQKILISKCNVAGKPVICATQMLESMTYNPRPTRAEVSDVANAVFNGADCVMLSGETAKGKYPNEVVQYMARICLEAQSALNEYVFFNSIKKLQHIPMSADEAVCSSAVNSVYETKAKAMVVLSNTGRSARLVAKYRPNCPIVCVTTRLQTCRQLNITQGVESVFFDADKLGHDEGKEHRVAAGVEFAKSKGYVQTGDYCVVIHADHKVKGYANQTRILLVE
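0.1 nM LmPK, 0.5 mM PEP, 0.1 mM ADP; 50 mM imidazole pH 7.2, 7 mM MgCl2, 50 mM KCl; 1 h RT. Kinase-Glo luminescence readout, normalized to no-enzyme (full inhibition) and uninhibited wells.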
* hit, by the source's call; u = inconclusive; x = no result given; + = active, no number; ! = repeats disagree; [ ] = dose if it differs, or a comment. The full list was thinned out, with hits kept by preference. Unless noted, calls come from the whole dose curve; as a rule, active = well fitted curve in the direction sought with a large enough effect; inconclusive = small, poorly fitted or top-dose-only effect, or another doubt; inactive = no such curve, though single readings can be large; an effect the other way counts as inactive or inconclusive.

SMILES	NS1 inh	Cycloheximide cs	SARS PLP yeast	TbPYK inhibitor	Shiga inhibitor	LmPK inhibitor
COC(=O)C1=C(C(=O)OC)[C@@H]2N(Cc3ccccc3)c3ccccc3[C@@]23C[C@@H](C(=O)OC)N(S(=O)(=O)c2ccc(Br)cc2)C3=N1	x	x	x	x	x	-4%[11.5 µM]
Cc1c(C(=O)Nc2ccc3oc(-c4cccnc4)nc3c2)oc2ccccc12	-5%	-3	-1%	0%	6	-4%
COC(=O)c1cc(NS(=O)(=O)c2ccc3c(c2)OCCO3)ccc1Cl	x	x	x	2%	x	x
Cc1cccc(NC(=O)N2CCN(Cc3ccc(Cl)cc3)CC2)c1	x	-2	-1%	-5%	-5	-4%
COc1ccc(-c2noc(C3CCCN(C(=O)c4ccccc4C)C3)n2)cc1 (centres undefined)	-28%	1	-5%	-7%	10	-2%
CC(NC(=O)COC(=O)CCc1ccc(S(=O)(=O)N2CCOCC2)cc1)C1CC2CCC1C2 (centres undefined)	-18%	36*	-9%	-18%	-15	-2%
Nc1nccnc1C(=O)OCC(=O)NNC(=O)c1ccccc1	2%	-1	20%	-5%	23	-3%
Cc1ccc(CNC(=O)COC(=O)c2cc(C)oc2C)cc1	x	x	-1%	0%	x	x
Cc1noc(C)c1-c1nc(CSc2ccccc2)no1	-5%	21*	-1%	0%	29	3%
COC(=O)C(Cc1c[nH]c2ccccc12)NC(=O)COc1ccc(Cl)cc1Cl (centres undefined)	x	29*	x	7%	37	x
COC(=O)c1cc(=O)[nH]c(=O)[nH]1	3%	x	x	x	x	x
COc1ccc(/C=N/NC(=O)Cc2cccs2)cc1	-2%	62*	0%	4%	64*	0%
S=C(NCCc1ccccn1)Nc1ccc(Cl)cc1	3%	39*	-1%	-8%	48*	0%
OCCC1CN(Cc2cnc(-c3ccc(Cl)cc3)nc2)CCN1C1CCCCC1 (centres undefined)	0%	16*	0%	-2%	28*	2%
S=C(Nc1ccccc1)Nc1cccc(Br)c1	-3%	7	-1%	-1%	2	2%
Cc1c(C(=O)NCc2ccccc2C(F)(F)F)sc(=O)n1Cc1ccc(S(=O)(=O)N(C)C)cc1	x	x	x	-7%	x	x
Cc1cccc(-c2nnc(-c3ccc4ccccc4c3)o2)c1	x	x	x	6%	x	x
O=C(NCCc1ccccc1)c1ccc(NC(=O)c2cccnc2)cc1	5%	23*	1%	1%	37*	1%
CC(=O)c1ccc(NC(=O)CNCc2cccs2)cc1	0%	54*	0%	19%	52*	-3%
CCCc1c(C(=O)Nc2ccc(OC)cc2)cnn1-c1ccccc1	-6%	22*	-1%	4%	54*	3%
O=C(OCC(=O)N1CCc2ccccc2C1)c1cc(=O)[nH]c2ccccc12	-61%	33*	-2%	2%	59*	3%
CCc1ccc(-n2nc(C)c3c(C(=O)Nc4cc(C)c(Cl)cc4OC)cc(C)nc32)cc1	x	x	x	3%	x	x
COc1ccc(-c2csc(NC(=O)Cc3ccccc3)n2)cc1OC	12%	21	6%	0%	16	3%
S=C(c1ccc(-c2ccccc2Cl)o1)N1CCCCC1	-13%	48*	-5%	-13%	62*	-1%
COC1=C/C(=C/c2c(O)c(C#N)c3ccccn23)C=CC1=O	7%	56*	-1%	u	73*	u
SMILES	NS1 inh	Cycloheximide cs	SARS PLP yeast	TbPYK inhibitor	Shiga inhibitor	LmPK inhibitor
Nc1nc(Nc2ccccc2)nc(N2CCCC2)c1[N+](=O)[O-]	-35%	39*	-1%	2%	58*	6%
CCOc1ccc(NC(=O)CN2C(=O)c3ccccc3Sc3ccc(C(=O)OC)cc32)cc1	x	x	x	4%	x	x
O=C(Nc1cccnc1)c1sc2cccc(F)c2c1Cl	-8%	38*	-2%	-6%	47*	-2%
COC(=O)c1cc(S(=O)(=O)NCc2cc(OC)c(OC)c(OC)c2)cn1C	4%	-2	4%	-3%	-11	5%
Nc1nc(-c2cccc(Br)c2)cs1	-189%	46*	-57%	0%	82*	-4%
CSc1nnc(NC(=O)c2nc(S(=O)(=O)Cc3cccc(C)c3)ncc2Cl)s1	16%	62*	25%	-6%	104*	-8%
CC/C(=N\NC(=O)CNC(=O)/C=C/c1ccco1)c1ccccc1	u	-1	1%	-8%	64	-4%
CC(=O)C1CCCN(C(=O)c2ccc3oc(CCc4ccccc4)nc3c2)C1 (centres undefined)	0%	36*	-20%	7%	89*	-2%
COC(=O)[C@]1(C)CCC(c2ccc(C)cc2)=C(CC(=O)O)C1	-4%	x	x	x	x	x
Cc1ccc(OCC(=O)Nc2cc(NC(=O)COc3ccc(C)c(C)c3)cc(C(=O)O)c2)cc1C	15%	1	-6%	-1%	9	1%
C/C(=N\NC(=O)c1c[nH]c2ccccc12)c1ccco1	4%	71*	11%	1%	61*	-17%
COc1ccccc1OCC(=O)NNC(=O)CSC(=S)N1CCCC1	x	x	4%	2%	x	x
O=C(Nc1ccccc1Cl)C1CCN(Cc2cnn(-c3ccccc3)c2-n2cccc2)CC1	12%	27*	2%	-3%	24	4%
COc1ccc(NC2=C(Cl)C(=O)N(c3ccccc3)C2=O)c(OC)c1	2%	-2	-4%	1%	-12	-3%
c1ccc(-n2nnnc2Cc2nnnn2-c2ccccc2)cc1	x	-2	0%	6%	-6	2%
O=C(c1ccc(COc2ccccc2Cl)o1)N1CCCC1	-135%	16*	-10%	0%	24	-6%
O=C1C(C=NCc2ccncc2)=C(O)c2ccccc21	0%	49*	-5%	2%	102	6%
O=C(NCCCc1ccccc1)C1CCC(=O)N(Cc2ccc(Cl)cc2)C1 (centres undefined)	-14%	36*	1%	1%	38*	-4%
CC(C)S(=O)(=O)c1csc(C(=O)Nc2ccc(F)cc2)c1N	1%	42*	-12%	-12%	53	14µM*
O=C(c1ccccc1)n1c(=O)c(F)cn(COCCBr)c1=O	-13%	-2	-15%	-3%	-6	-2%
Cc1cc2nc(-c3cccc(NC(=O)c4ccc(Br)o4)c3)oc2cc1C	-3%	41*	13%	1%	80	-3%
NC(=O)c1ccccc1NC(=O)c1cc(S(=O)(=O)N2CCCCC2)ccc1N1CCOCC1	x	x	-11%	-1%	x	x
Cc1ccc(-c2nc3c4ccccc4ccn3c2Cc2ccsc2)cc1	x	x	x	2%	x	x
Cc1cc(C)c(C(=O)COC(=O)C2CCN(c3ccc(C(F)(F)F)cn3)CC2)c(C)c1	x	x	-2%	0%	x	x

From PubChem BioAssay
